Bioassay records as filed in PubChem BioAssay.
NPC1 promoter act – NPC1 promoter activation. Huh7 NPC1 promoter luciferase reporter, 24 h. Potency, µM (top dose mostly 9.22 µM), for the others: at the highest dose activation, hits mostly activators. hit rate 2.4% among 320,000. AID 485313; note: % of control where 0% means no effect; nearly all actives have a fitted effect of over 60% in size
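Huh7 cells stably carrying NPC1 promoter–luciferase, plated in Opti-MEM with 10% FBS for 2 h, were exposed to compound in DMSO for 24 h at 37 °C; luciferase reagent was added for 10 min and luminescence read.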
Rab9 promoter act – activators of Rab9 promoter; Huh7 Rab9 promoter-luciferase reporter, luminescence, 24 h; Potency, µM (series often up to 9.22 µM), inactives show at the highest dose activation, negative = inhibition, actives largely listed as activators; hit rate 2.8% among 320,000; AID 485297; note: % of control where 0% means no effect; nearly all actives have a fitted effect of over 60% in size
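Measured in stably transfected Huh7 cells bearing a Rab9 promoter–luciferase construct: 24 h compound treatment at 37 °C, followed by luminescence detection.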
FLuc counter – counter-screen for miR-21 project: firefly luciferase inhibitors or activators | AID 588342 | purified FLuc, Km substrates, luminescence inhibition | Potency, µM (titrated, usually from 57.5 µM), for the others: at the highest dose activity change, negative = inhibition, hits mostly inhibitors | hit rate 6.9% among 360,000;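 note: plate controls were vehicle for no effect and reference inhibitor for full effect; nearly all actives have a fitted effect of over 55% in size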
Target sequence (P08659 whole entry, looked up): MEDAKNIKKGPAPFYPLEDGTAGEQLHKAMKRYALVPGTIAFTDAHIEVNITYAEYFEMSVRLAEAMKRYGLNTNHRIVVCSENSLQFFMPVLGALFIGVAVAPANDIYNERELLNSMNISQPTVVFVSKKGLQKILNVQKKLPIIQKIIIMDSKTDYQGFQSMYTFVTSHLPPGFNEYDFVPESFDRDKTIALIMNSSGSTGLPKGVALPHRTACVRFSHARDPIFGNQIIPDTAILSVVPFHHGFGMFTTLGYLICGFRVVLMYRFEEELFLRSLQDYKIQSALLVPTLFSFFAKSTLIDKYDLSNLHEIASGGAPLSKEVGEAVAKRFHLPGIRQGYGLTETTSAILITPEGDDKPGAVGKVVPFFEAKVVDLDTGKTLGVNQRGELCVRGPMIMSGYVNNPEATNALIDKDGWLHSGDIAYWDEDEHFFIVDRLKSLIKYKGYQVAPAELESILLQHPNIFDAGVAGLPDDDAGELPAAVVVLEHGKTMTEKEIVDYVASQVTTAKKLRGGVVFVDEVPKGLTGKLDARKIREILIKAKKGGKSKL
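Purified P. pyralis luciferase, 10 nM final, with Km-level 10 uM D-luciferin and 10 uM ATP in 50 mM Tris acetate pH 7.5, 10 mM Mg acetate, 0.01% Tween-20, 0.05% BSA; 6-point qHTS titration about 60 µM downward; luminescence read.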
SMN2 splice enh – increases expression of the SMN2 splice variant; HEK293 SMN2-luciferase splicing reporter, luminescence, 30-36 h; Potency, µM (series often up to 46.1 µM), for inactives: at the top dose activity change, positive = activation, most hits filed as activators; hit rate 2.8% among 210,000; AID 1458; note: % of control where 0% means no effect; nearly all actives have a fitted effect of over 55% in size
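HEK293 cells carry an SMN2 minigene-luciferase reporter in which exon 7 inclusion puts luciferase in frame. Cells were seeded at 2000 cells/well, attached for 10-12 hours, then exposed to compounds for 30-36 hours at 37C before ONE-Glo luminescence.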
ELG1 genotoxic – inducers of genotoxicity in HEK293T ELG1-luciferase cells; HEK293T ELG1-luciferase reporter, luminescence, 16 h; Potency, µM (top dose mostly 46 µM), without a hit: top-dose activity change, positive = activation, hits mostly activators; hit rate 1.3% among 330,000; AID 504466; note: % of control where 0% means no effect; nearly all actives have a fitted effect of over 60% in size
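HEK293T cells expressing luciferase-tagged ELG1 were treated with compound or DMSO for 16 hr at 37°C. Luciferase activity was then read after 30 min with ONE-Glo at room temperature; rising signal flags genetic stress.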
Luc counter – blocks Kinase-Glo luciferase, a counter-screen artifact | AID 1379 | hit rate 0.28% among 200,000 | Kinase-Glo luciferase, ATP luminescence, 8 min | Q27757 | Potency, µM (highest dose often 38.3 µM), inactives show top-dose activity change, negative = inhibition, actives largely listed as inhibitors; note: % is set by controls: 0 for no effect and ±100 for the full control effect; nearly all actives have a fitted effect of over 60% in size
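Compound is pinned into ATP-containing buffer (10 uM ATP, imidazole pH 7.2, 7 mM MgCl2). Kinase-Glo luciferase reagent is then added. Light output is recorded following an 8-min room-temperature incubation.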
Starred values were filed as active, the others as inactive; ? = inconclusive; nt = not tested or not shown; [ ] = another dose, or the depositor's remark. In the library only some 7.3% were active in any assay of this set; here they are far more common. Calls come from the whole dose curve; as a rule, active = well fitted curve in the direction sought with a large enough effect; inconclusive = small, poorly fitted or top-dose-only effect, or another doubt; inactive = no such curve, though single readings can be large; an effect the other way counts as inactive or inconclusive. Potency is the fitted concentration of half-maximal effect.

SMILES	NPC1 promoter act	Rab9 promoter act	FLuc counter	SMN2 splice enh	ELG1 genotoxic	Luc counter
CCN(CC)c1ccc(/C=C(/C#N)C(=O)NCc2ccccc2)o1	23%	?	24µM*	nt	15%	-2%
Cc1ccccc1Cn1nnc(-c2ccc(C(=O)O)cc2)n1	1%	3%	?	8%	2%	0%
O=C1C=C(N2CCN(C(=O)c3ccccc3)CC2)C2(CCCCC2)O1	-2%	5%	6%	-8%	0%	-4%
COc1ccc(Cl)cc1C(=O)CSc1nnnn1C1CCCC1	0%	2%	?	nt	10%	nt
Cc1cc(C)n(-c2ccc(C(=O)Nc3nnc(C4CC4)s3)cc2)n1	11%	-1%	-3%	3%	3%	1%
CCN(CC)c1ccc(/C=C2\C(=N)N3N=C(CC(=O)N4CCOCC4)SC3=NC2=O)cc1	24%	4%	27µM*	nt	10%	nt
Cc1cc(C(=O)NP(=O)(N2CC(C)OC(C)C2)N2CC(C)OC(C)C2)c(C)n1C1CC1 (stereo unspecified)	-1%	-1%	32%	-4%	1%	0%
Cc1cc(N2CCCCC2)nc2ccc(NC(=O)CCC(=O)N3CCN(c4ccccc4)CC3)cc12	nt	nt	9.5µM*	6%	nt	nt
O=C1c2ccccc2N[C@H](c2cc(Cl)cc(Cl)c2O)N1CCc1ccccn1	nt	nt	nt	21%[9.22 µM]	nt	-4%[7.66 µM]
COc1ccccc1CCNC(=O)Cn1c(=O)oc2ccccc21	-7%	4%	15µM*	nt	-8%	nt
CC(C)CN(CC(C)C)c1nc(-c2ccc(Cl)cc2)nc2ccccc12	nt	nt	-1%	2%	nt	nt
COc1ccccc1NC(=O)c1ccc(Cl)c(S(=O)(=O)NCc2ccco2)c1	-3%	-3%	-2%	nt	1%	nt
CCc1nnc(NC(=O)c2cc(-c3ccccn3)nc3ccccc23)s1	2%	?	?	6%	0%	-6%
CC(C)C[C@@H](CSc1ccc(Br)cc1)N1CCN(CC(C)C)CCC1=O	?	20%	15µM*	nt	5%	nt
Cc1c(CCC(=O)O)c(=O)oc2cc3occ(-c4ccc(Cl)cc4)c3cc12	-4%	-4%	17µM*	nt	3%	nt
CCC(=O)c1ccc(OCC(=O)O)cc1	1%	1%	-4%	-15%	1%	11%
Cc1cccc(-c2cc3nc(-c4ccccc4)cc(=O)n3[nH]2)c1	2µM*	2.8µM*	7.6µM*	nt	?	nt
O=C(NCCNC(=O)c1ccccc1Br)c1ccccc1Br	-7%	1%	1%	nt	-4%	nt
CC1CN(C(=O)Nc2ccc(C(=O)NCCc3ccccc3)cc2)c2ccccc2S1 (stereo unspecified)	nt	nt	-10%	14µM*	nt	nt
Cc1cccc(C)c1NC(=O)c1cc(-c2ccccn2)nc2ccccc12	-1%	2%	0%	-10%	-3%	-4%
O=C(NC1=NCCS1)c1cc(-c2ccc(F)cc2)nc2ccccc12	11%	1%	5.4µM*	11%	1%	-4%
COc1c(C)cc(C(=O)C2CCCN(C(=O)Cn3ccc(C)n3)C2)cc1C (stereo unspecified)	-9%	7%	4%	nt	-1%	6%
O=C(c1cccc(S(=O)(=O)Nc2ccccc2Cl)c1)N1CCN(c2ccccc2O)CC1	0%	-4%	1%	nt	-1%	nt
CC(C)N1C(=O)S/C(=C\c2ccc(-c3ccc(Cl)c(C(=O)O)c3)o2)C1=O	0.5µM*	0.4µM*	3µM*	nt	1.2µM*	nt
Nc1nc(N)nc(-c2ccc(Cl)cc2)n1	?	?	15µM*	25%	?	4%
SMILES	NPC1 promoter act	Rab9 promoter act	FLuc counter	SMN2 splice enh	ELG1 genotoxic	Luc counter
Cc1cc(N=Nc2ccc(Cl)cc2)cc(CN2CCOCC2)c1O	-4%	0%	17µM*	nt	-3%	nt
Cc1ccc(SC[C@H](CC(C)C)N2CCN(C)CCC2=O)cc1	?	3.5µM*	15µM*	nt	?	nt
O=C(CCCNS(=O)(=O)c1cccc2nsnc12)NCc1ccc(F)cc1	0%	-4%	0%	4%	-5%	-4%
Cc1nc2c(ccc3nc(NC(=O)C4CC4)sc32)s1	?	-3%	13µM*	-51%	-6%	-9%
CCc1n[n+](CC(=O)c2ccccc2)c(N)s1	0.32µM*	0.5µM*	2.4µM*	4µM*	?	10µM*
O=Cc1ccccc1OCCOc1ccccc1C=O	0%	3%	24µM*	?	?	-4%
COCCNC(=O)c1ccc(NS(=O)(=O)c2ccc3[nH]c(=O)[nH]c3c2)cc1	-1%	7%	2%	nt	0%	nt
COc1ccc(-n2cnc3cc(C(=O)N4CCOCC4)ccc32)cc1	24%	?	?	nt	?	nt
Cc1cc(C)nc(SCc2nnc(SCC(=O)N3CCOCC3)o2)n1	-5%	1%	0%	-7%	-1%	-5%
Cc1cccc(/C=N/NC(=O)c2ccc3c(c2)OCCO3)c1O	0.89µM*	0.5µM*	0.38µM*	nt	0.13µM*	nt
O=C(c1cc(C2CC2)on1)N1CCOCC1	1%	1%	-1%	-8%	2%	1%
CCn1c(SCC(=O)N2CCCC2)nnc1-c1ccco1	1%	0%	-1%	nt	0%	nt
C[C@H](NC(=O)OC(C)(C)C)c1nnc(SCC(=O)Nc2cccc(Cl)c2)o1	-1%	-3%	?	nt	-1%	nt
COc1cccc(/C(C)=N/N=C(\C)c2cccc(OC)c2)c1	?	3.2µM*	6.7µM*	nt	?	nt
O=C(Nc1ccc(N2CCCC2)cc1)c1cccc(F)c1	0.35µM*	0.32µM*	1.3µM*	0.63µM*	0.37µM*	?
Nc1cc(=O)[nH]c(SCC(=O)Nc2nc3ccc([N+](=O)[O-])cc3s2)n1	-3%	-1%	?	6%	-2%	0%
O=C(Nc1cccc(Cl)c1)OCCOc1ccccc1	?	?	21µM*	nt	15%	nt
CCc1ccc(NC(=O)c2cccc(N3CCCS3(=O)=O)c2)cc1	nt	nt	12µM*	nt	nt	nt
COc1ccc2nc(N(Cc3cccnc3)C(=O)c3ccco3)sc2c1	nt	nt	17µM*	nt	nt	nt
COc1c(Cl)cc(C(=O)NN)cc1Cl	-3%	3%	1%	nt	?	2%
COc1ccc(-c2cc(C(=O)NC3CCCC3)c3ccccc3n2)cc1	14%	6%	6.7µM*	nt	-3%	nt
O=C(NC(=S)Nc1ccc(N2CCCCC2)cc1)c1cccs1	1.3µM*	2.2µM*	5.4µM*	-1%	2.9µM*	7%
COc1ccc(/C(N)=N/OC(=O)c2ccco2)cc1OC	?	?	?	11µM*	?	-2%
CCN(C(=O)c1cccs1)c1nnc(-c2ccncc2)s1	14%	?	13µM*	26%	?	-3%
